Laboratory results reported in the supplement of paper PMC6992640.
± gives the standard deviation of the averaged measurements.

How the values were obtained:
Test in all cases: cell viability (% of vehicle); higher = less cytotoxic
Conditions in all cases: 10 µM; 72 h
HCI01 = system: HCI01 (cells of a triple-negative basal-like breast cancer xenograft)
HCI03 = system: HCI03 (cells of an ER-positive luminal breast cancer xenograft)
HCI09 = system: HCI09 (cells of a triple-negative luminal androgen receptor type breast cancer xenograft)
HCI11 = system: HCI11 (cells of an ER-positive luminal breast cancer xenograft)
HCI13 = system: HCI13 (cells of an ER-positive luminal breast cancer xenograft)
HCI16 = system: HCI16 (cells of a triple-negative basal-like breast cancer xenograft)
UCD52 = system: UCD52 (cells of a triple-negative basal-like breast cancer xenograft)
WHIM2 = system: WHIM2 (cells of a triple-negative basal-like breast cancer xenograft)
WHIM30 = system: WHIM30 (cells of a triple-negative basal-like breast cancer xenograft)
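Note: PDX cells carrying CMV promoter-driven luciferase, viability read as total photon flux per second by IVIS imaging following D-luciferin, vehicle control 0.1% DMSO.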

Compound | cell viability (HCI01) | cell viability (HCI03) | cell viability (HCI09) | cell viability (HCI11) | cell viability (HCI13) | cell viability (HCI16) | cell viability (UCD52) | cell viability (WHIM2) | cell viability (WHIM30)
CNCC(=O)c1ccc(O)c(O)c1.Cl [Adrenalone HCl] | 111 ± 21 | 116 | 104 ± 15 | 107 | 88.5 ± 7.3 | 152 | 99.9 ± 5.5 | 87.8 ± 1.7 | 106 ± 7.2
NC(Cc1ccc(N(CCCl)CCCl)cc1)C(=O)O (configuration not stated) [Melphalan] | 76 ± 14 | 116 | 91.1 ± 6.3 | 107 | 77.7 ± 3.6 | 63.1 | 75.3 ± 11 | 58.5 ± 8.7 | 124 ± 3.2
CCC1(c2cccc(O)c2)CCCCN(C)C1.Cl (configuration not stated) [Meptazinol HCl] | 69.9 ± 42 | 141 | 98.1 ± 10 | 94 | 111 ± 5 | 112 | 85.7 ± 6 | 91.8 ± 33 | 181.3 ± 0.74
CN(C)C1C(=O)C(C(N)=O)=C(O)C2(O)C(=O)C3=C(O)c4c(O)cccc4C(C)(O)C3CC12.Cl (configuration not stated) [Tetracycline Hydrochloride] | 105 ± 10 | 108 | 89.46 ± 0.85 | 96.7 | 92.1 ± 4.3 | 87.5 | 77.3 ± 1.4 | 77.1 ± 20 | 116 ± 19
c1ccc2c(c1)sc1ccccc12 [Dibenzothiophene] | 137 ± 39 | 105 | 87.3 ± 1.6 | 103 | 85 ± 12 | 123 | 115 ± 14 | 117 ± 11 | 98.7 ± 1
CC(NC(C)(C)C)C(=O)c1cccc(Cl)c1.Cl (configuration not stated) [Bupropion hydrochloride] | 101 ± 2.5 | 109 | 99.6 ± 20 | 85.6 | 103 ± 1.1 | 113 | 90.5 ± 14 | 104 ± 5.2 | 121 ± 10
O.O=P1(N(CCCl)CCCl)NCCCO1 (configuration not stated) [Cyclophosphamide monohydrate] | 133 ± 17 | 147 | 90.3 ± 17 | 125 | 140 ± 5.4 | 125 | 98.5 ± 2.4 | 106 ± 2.2 | 130 ± 8.5
C[N+](C)(C)CCCCCCCCCC[N+](C)(C)C.[Br-].[Br-] [Decamethonium Bromide] | 110 ± 4.6 | 120 | 100 ± 6.9 | 102 | 105 ± 1.9 | 105 | 78.9 ± 6.2 | 89.8 ± 8.7 | 101 ± 10
CCCC[N+]1(C)[C@@H]2C[C@@H](OC(=O)[C@H](CO)c3ccccc3)C[C@H]1[C@@H]1O[C@@H]12 (some centres not stated) [Scopolamine butylbromide] | 105 ± 5.4 | 116 | 88.8 ± 19 | 97.3 | 97.4 ± 2.5 | 119 | 100.7 ± 0.64 | 137 ± 14 | 133 ± 4.2
Cl.NCCc1c[nH]c2ccc(O)cc12 [Serotonin HCl] | 103 ± 13 | 132 | 99.9 ± 4 | 94.8 | 57.8 ± 1.6 | 109 | 100 ± 9.6 | 137 ± 45 | 163 ± 26
C=CCN1CCC23c4c5ccc(O)c4OC2C(=O)CCC3(O)C1C5.Cl (configuration not stated) [Naloxone HCl] | 124 ± 20 | 125 | 101 ± 18 | 93.5 | 130 ± 23 | 112 | 74.1 ± 13 | 86 ± 15 | 91.4 ± 2.9
CN(C)C(=O)Oc1ccc[n+](C)c1.[Br-] [Pyridostigmine Bromide] | 104 ± 11 | 120 | 103 ± 3.5 | 92.1 | 136 ± 13 | 105 | 72 ± 2.6 | 96.8 ± 6.6 | 101 ± 3.2
Cc1cc(O)ccc1Cl [Chlorocresol] | 114 ± 41 | 120 | 88.6 ± 17 | 85.9 | 77.6 ± 8.4 | 107 | 87.1 ± 2.5 | 98.6 ± 25 | 91.9 ± 1.3
CCN(C)C(=O)Oc1cccc(C(C)N(C)C)c1 (configuration not stated) [Rivastigmine] | 107 ± 11 | 112 | 109 ± 4.2 | 106 | 98.3 ± 1.7 | 96.3 | 101 ± 7.6 | 103 ± 16 | 118 ± 9.7
Br.COC(=O)C1=CCCN(C)C1 [Arecoline hydrobromide] | 94 ± 16 | 135 | 106 ± 21 | 88.9 | 103 ± 9.4 | 121 | 121 ± 21 | 116 ± 1.5 | 114 ± 16
Cc1cccc(C(C)c2cnc[nH]2)c1C.Cl (configuration not stated) [Medetomidine HCl] | 108 ± 7.7 | 102 | 93.2 ± 21 | 103 | 100.9 ± 1 | 95.4 | 87.4 ± 2.9 | 89.3 ± 22 | 113 ± 5.8
CC(C)NCC(O)c1ccccc1Cl.Cl (configuration not stated) [Clorprenaline HCL] | 104 ± 18 | 121 | 73.1 ± 30 | 93.9 | 83.1 ± 11 | 104 | 90.6 ± 16 | 88.3 ± 13 | 103 ± 2.4
CN1C2CCC1CC(OC(=O)C(CO)c1ccccc1)C2.CN1C2CCC1CC(OC(=O)C(CO)c1ccccc1)C2.O.O=S(=O)(O)O (configuration not stated) [Atropine] | 104 ± 7.5 | 134 | 108 ± 16 | 114 | 95.4 ± 4.6 | 101 | 83.3 ± 5.5 | 91.6 ± 19 | 98.4 ± 7.8
Oc1cc(Cl)ccc1Oc1ccc(Cl)cc1Cl [Triclosan] | 73.5 ± 14 | 109 | 41.7 ± 24 | 71.7 | 66.4 ± 20 | 137 | 97.1 ± 9.6 | 49.5 ± 1.1 | 109.3 ± 1
O=C(OC1C[N+]2(CCCOc3ccccc3)CCC1CC2)C(O)(c1cccs1)c1cccs1.[Br-] (configuration not stated) [Aclidinium Bromide] | 113 ± 14 | 131 | 104 ± 6.3 | 94.2 | 185 ± 6.3 | 93.9 | 79.7 ± 14 | 84.7 ± 7.7 | 106 ± 11
C=C1CC2C(CCC3(C)C(=O)CCC23)C2(C)C=CC(=O)C=C12 (configuration not stated) [Exemestane] | 166 ± 17 | 103 | 101 ± 14 | 124 | 150 ± 6.5 | 124 | 159 ± 17 | 128 ± 28 | 151 ± 15

Compound | cell viability (HCI01) | cell viability (HCI03) | cell viability (HCI09) | cell viability (HCI11) | cell viability (HCI13) | cell viability (HCI16) | cell viability (UCD52) | cell viability (WHIM2) | cell viability (WHIM30)
C[N+](C)(C)CC(=O)O.[Cl-] [Betaine hydrochloride] | 111 ± 4.8 | 123 | 95.3 ± 4.7 | 103 | 113 ± 11 | 122 | 82 ± 6.6 | 95.5 ± 6.1 | 107 ± 2.4
CCC1(c2ccc(N)cc2)CCC(=O)NC1=O (configuration not stated) [Aminoglutethimide] | 108 ± 13 | 113 | 103 ± 12 | 103 | 112 ± 12 | 103 | 93.01 ± 0.41 | 88.9 ± 8 | 108 ± 2.7
CCC1(C)CC(=O)NC(=O)C1 [Bemegride] | 112 ± 13 | 96.5 | 91.7 ± 10 | 109 | 162 ± 13 | 108 | 85.8 ± 8.3 | 97.9 ± 6 | 97.2 ± 8.1
NCC1(CC(=O)O)CCCCC1 [Gabapentin] | 96.8 ± 7.7 | 119 | 97.8 ± 9.5 | 104 | 88.1 ± 2.5 | 76 | 77.8 ± 0.82 | 88.1 ± 8.3 | 76.9 ± 11
O=S(=O)(F)Cc1ccccc1 | 131 ± 25 | 127 | 89.27 ± 0.7 | 92.5 | 87.2 ± 19 | 100 | 106.1 ± 0.78 | 104 ± 31 | 111 ± 22
CCNCC.O=C(O)Cc1ccccc1Nc1c(Cl)cccc1Cl [Diclofenac Diethylamine] | 91.7 ± 19 | 77.9 | 88.7 ± 1.8 | 83.1 | 70.4 ± 10 | 113 | 69 ± 2.6 | 108 ± 7.9 | 94.02 ± 0.47
Cl.O=C1CCC2(O)C3Cc4ccc(O)c5c4C2(CCN3CC2CC2)C1O5 (configuration not stated) [Naltrexone HCl] | 120 ± 20 | 143 | 108.5 ± 0.5 | 108 | 167 ± 2.8 | 151 | 80.3 ± 20 | 88.9 ± 6 | 92.9 ± 7.2
O=C1CCC2(O)C3Cc4ccc(O)c5c4C2(CCN3CC2CC2)C1O5 (configuration not stated) [Naltrexone] | 111 ± 8.9 | 121 | 97.4 ± 10 | 103 | 100.1 ± 0.98 | 93.4 | 94.5 ± 12 | 92.4 ± 14 | 130 ± 23
CN1C(=O)CCS(=O)(=O)C1c1ccc(Cl)cc1 (configuration not stated) [Chlormezanone] | 90 ± 11 | 118 | 92.3 ± 7.5 | 105 | 71.1 ± 7.2 | 122 | 104 ± 10 | 113 ± 12 | 172.2 ± 0.74
Cc1ccc(-n2nccn2)c(C(=O)N2CCN(c3nc4cc(Cl)ccc4o3)CCC2C)c1 (configuration not stated) | 136 ± 9.6 | 88 | 39.5 ± 27 | 93.5 | 101 ± 34 | 101 | 91.9 ± 10 | 118 ± 22 | 136 ± 3.4
CCOC(=O)c1cncn1C(C)c1ccccc1.Cl (configuration not stated) [Etomidate hydrochloride] | 137 ± 30 | 155 | 125 ± 37 | 117 |  | 117 | 97.3 ± 9.7 | 145 ± 30 | 76.4 ± 5.3
CCC(COC(=O)c1cc(OC)c(OC)c(OC)c1)(c1ccccc1)N(C)C (configuration not stated) [Trimebutine] | 116 ± 6.9 | 109 | 103 ± 7.8 | 92.9 |  | 135 | 84.9 ± 15 | 96.2 ± 2.8 | 111.2 ± 0.53
O=P1(N(CCCl)CCCl)NCCCO1 (configuration not stated) [Cyclophosphamide] | 107 ± 4.7 | 98 | 104.9 ± 0.44 | 88.5 | 112 ± 5.9 | 80.3 | 99.09 ± 0.21 | 79.86 ± 0.25 | 115 ± 14
COc1ccc(C(=O)N2CCCC2=O)cc1 [Aniracetam] | 102 ± 2 | 107 | 147 ± 79 | 104 | 139 ± 1.5 | 95.4 | 96 ± 7.3 | 94.8 ± 14 | 86.1 ± 6.5
O=c1[nH]c2ccccc2n1C1CCN(CCCC(c2ccc(F)cc2)c2ccc(F)cc2)CC1 [Pimozide] | 103 ± 21 | 104 | 48.1 ± 31 | 70.4 | 69.39 ± 0.41 | 103 | 86.7 ± 16 | 103 ± 24 | 93.69 ± 0.39
Cl.Cn1c(CCCC(=O)O)nc2cc(N(CCCl)CCCl)ccc21 [Bendamustine HCl] | 98.2 ± 7.3 | 93.5 | 95.2 ± 2.5 | 83.5 | 94.9 ± 12 | 77.4 | 97.9 ± 1.9 | 71.4 ± 9.1 | 92.1 ± 14
CC12CCC3C(CC=C4CC(O)CCC43C)C1CCC2=O (configuration not stated) [Dehydroepiandrosterone (DHEA)] | 124 ± 8.8 | 107 | 87 ± 21 | 112 | 111 ± 12 | 102 | 98.2 ± 9.5 | 93.3 ± 20 | 111 ± 4
CCCC1CC(=O)N(C(CC)C(N)=O)C1 (configuration not stated) [Brivaracetam] | 98 ± 7 | 163 | 97.1 ± 1.8 | 89.3 | 87.83 ± 0.76 | 101 | 106 ± 1.4 | 98.2 ± 12 | 128 ± 11
O=C(O)c1nn(Cc2ccc(Cl)cc2Cl)c2ccccc12 [Lonidamine] | 88.9 ± 18 | 112 | 92.9 ± 6.3 | 82.9 | 85.1 ± 8.5 | 124 | 82.6 ± 1.7 | 80.2 ± 32 | 138.9 ± 1.1
Nc1nc(N)nc(NC2CC2)n1 [Cyromazine] | 111 ± 13 | 182 | 107 ± 1.9 | 97.8 | 109 ± 22 | 134 | 100 ± 2.3 | 105 ± 28 | 154 ± 13
